# Bioassay records deposited in PubChem by The Scripps Research Institute Molecular Screening Center.
# MBD2 DNA inh – inhibitors of MBD2 binding to methylated DNA, primary screen, biochemical, TR-FRET, DNA-binding domain, human; Methyl-CpG-binding domain protein 2 (Homo sapiens), Q9UBB5; MBD2 binding to methylated oligonucleotide; inhibition, % at 4.4 µM; 370,000 compounds, 0.31% hits; in the data active = inhibition above about 13%
# LEDGF integ inh – blockers of LEDGF/p75-dependent integrase strand transfer – biochemical, TR-FRET, high throughput, primary screen. HIV-1 integrase (with human LEDGF/p75). TR-FRET IN-LEDGF/p75 DNA integration, Eu/Cy5. inhibition, % at 3.7 µM. 370,000 compounds, 0.64% hits. AID 743269, 2014;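 active = inhibition above the screen-wide mean plus 3 SD, cut at about 13% in these data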;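 note: signal is the Cy5 over europium emission ratio at 671 and 618 nm; 0% = plate median of compound wells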
# PLC-gamma1 inh – PLC-gamma1 enzyme inhibitors, primary screen, biochemical, fluorescence, purified enzyme. 370,000 compounds, 0.84% hits. fluorogenic substrate. inhibition, % at 12.2 µM. AID 720700, 2013. 1-phosphatidylinositol 4,5-bisphosphate phosphodiesterase gamma-1 (Homo sapiens), P19174; in the data active = inhibition above about 9.5%
# Target sequence (P19174 whole entry, looked up): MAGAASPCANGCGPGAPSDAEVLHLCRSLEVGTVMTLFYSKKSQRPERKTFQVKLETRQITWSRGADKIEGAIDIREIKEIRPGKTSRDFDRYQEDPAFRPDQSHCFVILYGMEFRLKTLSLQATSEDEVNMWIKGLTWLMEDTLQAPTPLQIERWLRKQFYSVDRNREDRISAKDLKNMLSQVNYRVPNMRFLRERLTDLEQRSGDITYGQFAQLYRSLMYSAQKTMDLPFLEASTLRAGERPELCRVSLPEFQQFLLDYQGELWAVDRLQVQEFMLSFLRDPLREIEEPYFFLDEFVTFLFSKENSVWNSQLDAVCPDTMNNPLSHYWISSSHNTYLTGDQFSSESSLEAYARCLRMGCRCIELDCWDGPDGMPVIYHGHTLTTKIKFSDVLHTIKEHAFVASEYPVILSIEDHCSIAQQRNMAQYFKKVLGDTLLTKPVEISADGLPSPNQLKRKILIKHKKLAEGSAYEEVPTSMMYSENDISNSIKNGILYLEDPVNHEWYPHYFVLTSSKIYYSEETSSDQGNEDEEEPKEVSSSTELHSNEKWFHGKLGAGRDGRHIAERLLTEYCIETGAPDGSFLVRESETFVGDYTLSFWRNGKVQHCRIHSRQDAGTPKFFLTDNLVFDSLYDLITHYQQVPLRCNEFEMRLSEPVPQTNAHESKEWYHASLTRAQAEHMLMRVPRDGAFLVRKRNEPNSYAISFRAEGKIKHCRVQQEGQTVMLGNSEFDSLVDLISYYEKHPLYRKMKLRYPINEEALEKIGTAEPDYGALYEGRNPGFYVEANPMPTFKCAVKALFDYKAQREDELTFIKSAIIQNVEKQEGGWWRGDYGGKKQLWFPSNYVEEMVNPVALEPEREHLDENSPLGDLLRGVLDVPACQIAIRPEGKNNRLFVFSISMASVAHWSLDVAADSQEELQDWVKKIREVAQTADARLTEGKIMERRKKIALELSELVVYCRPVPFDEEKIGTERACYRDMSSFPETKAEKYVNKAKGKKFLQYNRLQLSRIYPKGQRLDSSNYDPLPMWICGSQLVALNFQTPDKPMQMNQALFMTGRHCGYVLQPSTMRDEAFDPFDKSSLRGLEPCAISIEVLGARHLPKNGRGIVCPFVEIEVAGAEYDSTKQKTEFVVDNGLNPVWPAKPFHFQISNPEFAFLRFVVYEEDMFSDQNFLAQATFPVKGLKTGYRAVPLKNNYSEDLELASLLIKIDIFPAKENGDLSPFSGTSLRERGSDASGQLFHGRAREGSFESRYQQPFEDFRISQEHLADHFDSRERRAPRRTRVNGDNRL
# UHRF1 binding – UHRF1 methylated DNA binding inhibitors, primary screen, counter-screen for MBD2 inhibitor project, biochemical, TR-FRET, human UHRF1, single concentration. E3 ubiquitin-protein ligase UHRF1 (Homo sapiens), Q96T88. UHRF1 binding to methylated oligo. inhibition, % at 4.4 µM. 370,000 compounds, 0.75% hits. AID 687016, 2013; in the data active = inhibition above about 21%;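 note: UHRF1 SRA domain binding a hemimethylated CpG hairpin DNA probe; 0% = median of test compound wells and 100% = reference inhibitor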
# PLCb3 inh – human PLC-beta3 inhibitors, primary screen, biochemical, fluorescence. 1-phosphatidylinositol 4,5-bisphosphate phosphodiesterase beta-3 (Homo sapiens), Q01970. Purified PLC-beta3, fluorogenic substrate. inhibition, % at 12.2 µM. 370,000 compounds, 0.18% hits; in the data active = inhibition above about 11%;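 note: 0% = median of compound wells on plate and 100% = full blocker control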
# IN multimer act – HIV-1 IN multimer formation enhancers, counter-screen for LEDGF/p75 integration inhibitor project, biochemical, TR-FRET; TR-FRET HIV-1 integrase multimerization; shares compounds with LEDGF integ inh; activation, % at 7.7 µM; 2,000 compounds, 17% hits; in the data active = activation above about 8.9%
# TRFRET interf – TR-FRET optical interference artefacts, confirmation, artefact control for LEDGF/p75-dependent integration inhibitor project, biochemical, HIV-1 IN multimerization | shares compounds with LEDGF integ inh | TR-FRET optical interference counterscreen | inhibition, % at 7.7 µM | 2,000 tested, under 10 active | AID 1053135, 2014;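 active = inhibition above the mean over all tested compounds plus 3 SD, which no compound reached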;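 note: 0% = integrase with antibodies and DMSO and 100% = antibodies without integrase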
# LEDGF integ conf – inhibitors of HIV-1 IN-LEDGF/p75 DNA integration, confirmation, biochemical, TR-FRET; shares compounds with LEDGF integ inh; 2,000 compounds, 36% hits; TR-FRET LEDGF/p75-dependent HIV-1 integration; AID 1053136, 2014; inhibition, % at 3.7 µM; in the data active = inhibition above about 14%
# * marks the source's active call; other numbers are inactive results; i = inactive; nt = not tested or not shown. Only some compounds are listed: those with a hit (about 2.4% of all), similar ones and a draw of the others.
SMILES,MBD2 DNA inh,LEDGF integ inh,PLC-gamma1 inh,UHRF1 binding,PLCb3 inh,IN multimer act,TRFRET interf,LEDGF integ conf
N=C1S/C(=C\c2ccco2)C(=O)N1c1ccc2c(c1)OCO2,-0.9,15.4*,-4.3,1.7,-12.4,4.2,-21.3,17.9*
CC(=O)N1CCN(c2nc(-c3ccco3)c3c(c2C#N)CC(C)(C)SC3)CC1,3.7,21.9*,-139.0,6.6,-171.4,-1.1,5.5,18.5*
CCOC(=O)c1ccc(N2CCN(c3ccccc3F)CC2)c(NC(=O)Nc2cccc(OC)c2)c1,9.2,1.3,-7.7,5.1,-8.0,nt,nt,nt
COc1ccc(OC)c(S(=O)(=O)NC(=O)C2(C)CCN2C(=O)Cc2ccccc2Cl)c1 (stereo not drawn),4.9,-0.2,-1.9,-0.3,2.8,nt,nt,nt
COCC(C)n1c(SCC(=O)Nc2cc(C)on2)nc2ccccc2c1=O (stereo not drawn),-2.1,-0.1,1.1,1.4,-18.6,nt,nt,nt
CCCCNC(=O)c1ccc2nc(-c3ccco3)c(-c3ccco3)nc2c1,0.2,49.9*,-19.7,27.9*,-26.8,5.7,-28.5,33.3*
COc1ccc(C[C@@H]2CN3C(=NC[C@@H]3C)N2C[C@H](C)NC(=O)CCC2CCCCC2)cc1,2.5,52.0*,1.5,2.4,-0.9,-3.3,11.9,-4.2
CNc1nc(N)c([N+](=O)[O-])c(Nc2cccc(OC)c2)n1,3.2,0.7,2.9,-1.8,4.9,nt,nt,nt
CCN1CCCCC(NC(=O)c2cc(OC)c(OC)c(OC)c2)C1=O (stereo not drawn),-8.8,6.5,6.3,-5.1,9.7,nt,nt,nt
CC(C)(C)c1ccc(S(=O)(=O)N2CCC(C(=O)NCC3COCCO3)CC2)cc1 (stereo not drawn),9.6,-0.7,-1.3,-0.2,0.1,nt,nt,nt
O=C1N(CCCO)CCC12CCCCC2,4.4,-4.2,0.1,-0.1,-0.1,nt,nt,nt
COc1ccc(C(=O)C[n+]2ccc3c(c2)nc(Cc2ccccc2)n3C)cc1,4.9,0.4,0.5,4.1,-5.8,nt,nt,nt
O=C(CCCC(=O)N/N=C\c1ccccn1)N/N=C\c1ccccn1,-5.0,-0.9,2.2,-1.9,1.5,nt,nt,nt
CCOC(=O)C1CCN(C(=O)CN2C(=O)C(CC)Oc3ccccc32)CC1 (stereo not drawn),5.0,-3.8,2.7,1.0,5.1,nt,nt,nt
Cc1cc(C(=O)COC(=O)Cc2n[nH]c(=O)c3ccccc23)c(C)n1-c1cccc(C(F)(F)F)c1,-4.1,30.4*,1.2,2.4,-0.4,-0.4,2.0,11.2
N#C/C(=C\c1ccc([N+](=O)[O-])o1)C(=O)Nc1ccc(F)cc1,-0.8,21.0*,-46.9,1.2,-73.7,0.9,-3.4,11.9
Fc1ccc(CNc2ncccn2)cc1,-2.2,13.8*,-1.5,1.8,-4.6,1.9,-9.3,-5.0
C[C@H]1c2cccc(O)c2C(O)=C2C(=O)[C@]3(O)C(O)=C(C(N)=O)C(=O)[C@@H](N(C)C)C3[C@@H](O)C21 (stereo partly drawn),3.0,12.1,-36.7,-2.6,-39.4,nt,nt,nt
CC(C)CNc1cccc2c1S(=O)(=O)N(Cc1cn(Cc3ccc(C(F)(F)F)cc3)nn1)Cc1ccccc1O2,6.8,-2.1,-24.1,7.0,-27.1,nt,nt,nt
CCC(CC)C(=O)N(C)c1c(C)nc2c(OCc3ccc(C#N)cc3)cccn12,-1.5,14.7*,-0.9,-1.0,1.3,-1.8,9.0,-6.8
COc1cc2c(c(OC)c1OC)-c1c(cc3c(c1O)OCO3)C[C@@H](C)[C@@H](C)C2,1.8,2.8,0.7,3.2,-2.8,nt,nt,nt
CCc1nc(SCC(=O)Nc2cc(C)on2)c2c(C)c(C)sc2n1,0.6,-0.1,2.2,-0.7,0.6,nt,nt,nt
OCc1cn(-c2ccccc2)nc1-c1ccco1,1.2,-3.1,-5.8,-2.0,-6.7,nt,nt,nt
CN(C)S(=O)(=O)c1ccc2nc(COCc3nc4ccc(S(=O)(=O)N(C)C)cc4[nH]3)[nH]c2c1,-5.3,1.6,-0.3,4.6,-1.2,nt,nt,nt
Cc1nc2c(O)c3c(c(O)c2nc1C)C1C=CC3CC1,-6.8,21.3*,6.2,6.1,3.0,1.8,-6.0,2.4
SMILES,MBD2 DNA inh,LEDGF integ inh,PLC-gamma1 inh,UHRF1 binding,PLCb3 inh,IN multimer act,TRFRET interf,LEDGF integ conf
Cc1ccc(S(=O)(=O)Nc2cc(C(=O)N3CCOCC3)ccc2N2CCCCC2)cc1,-4.9,24.5*,1.4,2.0,-0.4,0.9,-4.6,-1.9
O=C(Cn1cnc([N+](=O)[O-])n1)c1ccc(O)c(O)c1,4.8,40.5*,3.3,14.0,2.2,9.9*,-35.3,22.2*
Cc1noc(/C=C/N(C)C)c1S(=O)(=O)N1CCCC(C(=O)NCc2cccs2)C1 (stereo not drawn),-2.8,17.0*,-10.4,-0.5,-13.6,0.4,-2.0,-6.5
O=C(/C=C/c1ccc(F)cc1)N1CCCN(C(=O)/C=C/c2ccc(F)cc2)CC1,3.3,25.2*,5.4,6.3,-1.8,-0.2,0.9,-0.5
Cc1nn(-c2ccccc2)c(N2CCCC2)c1/C=N/NC(=O)c1cc2ccccc2cc1O,5.7,14.3*,-106.4,-5.3,-119.1,-1.3,4.7,3.3
CCCCN1C(=O)N2Cc3ccc(C)cc3C2CS1(=O)=O (stereo not drawn),-5.2,-0.6,-1.7,1.4,1.0,nt,nt,nt
Cc1cccn2c(=O)c3cc(C#N)c(=NC(=O)c4ccccc4)n(Cc4ccco4)c3nc12,0.1,15.8*,i,5.7,i,-3.0,15.0,26.0*
COc1cc2[nH]c(Cl)c([N+](=O)[O-])c2cc1OC,-1.9,48.7*,-290.3,8.6,-387.6,2.5,-9.0,8.9
O=C(CCl)N1N=C(c2ccco2)CC1c1ccco1 (stereo not drawn),6.4,49.2*,-6.3,33.3*,-16.4,1.9,-9.3,11.2
O=C(Nc1sc2c(c1-c1nc3ccccc3s1)CCNC2)C(F)F,4.0,-0.3,i,-20.4,i,nt,nt,nt
Cc1ccc(-c2nn(-c3ccccc3)cc2CO)o1,-5.5,15.4*,-12.0,0.4,-13.5,-0.1,0.4,4.0
O=C(OC1CC2CC1[C@H]1CCCCN1C2=O)N1CCC(c2ccccc2)CC1 (stereo partly drawn),1.4,23.2*,1.1,4.3,1.3,0.0,-0.1,0.7
NC(=O)c1c(N)[nH]c(C(=O)c2ccccc2)c1-c1ccccc1C(F)(F)F,2.1,-2.0,-15.1,0.5,-29.3,nt,nt,nt
O=c1[nH]c(-c2ccccc2)nn1-c1ccc(Br)cc1Br,1.6,26.1*,4.1,-2.9,-5.3,0.7,-3.6,4.7
